In PubChem BioAssay AID1159580 (chemical genetic matrix, 2015):
In all, about 5,500 compounds went through this assay and about 2,000 (36%) were called active. Not shown: some 18% with an inconclusive outcome. Rule as the data show it: active = normalized growth mostly below about 0.91 (no sharp cut-off); inconclusive = no clear call, values can overlap the other calls; inactive = mostly above about 0.92. Some of the results follow.

Assay: chemical genetic growth profiling, strain panel (AID 1159580);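 also: tested at 20 µM; growth read once vehicle control cultures reached saturation at 30 °C; 1 = growth at the plate median or of vehicle wells; lower values mean less growth of the strain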
Conditions: S. cerevisiae deletion strains, growth OD

Measured: normalized growth

CNCCC(Oc1ccccc1C)c1ccccc1 (configuration not stated)
inactive: locus YAL040C, strain CLN3, active compounds read low 0.978 | locus YCL061C, strain MRC1 (second series), active compounds read low 0.995 | locus YDR150W, strain NUM1, active compounds read low 0.994 | locus YDR363W, strain ESC2, active compounds read low 0.968 | locus YER002W, strain NOP16, active compounds read low 0.995 | locus YMR263W, strain SAP30, active compounds read low 0.982 | locus YMR307W, strain GAS1, active compounds read low 0.971 | locus YNL128W, strain TEP1, active compounds read low 1.05 | locus YNL153C, strain GIM3, active compounds read low 0.984 | locus YNL175C, strain NOP13, active compounds read low 1.04 | locus YNL197C, strain WHI3, active compounds read low 1.02 | locus YNL224C, strain SQS1, active compounds read low 1.08 | locus YNL322C, strain KRE1, active compounds read low 0.96 | locus YOR083W, strain WHI5 (second series), active compounds read low 1 | locus YPL055C, strain LGE1, active compounds read low 0.984 | locus YPL241C, strain CIN2, active compounds read low 1

C/C(=N/NC(N)=S)c1csc(-c2ccccc2)n1
inactive: locus YAR019C, strain CDC15, active compounds read low 0.917 | locus YBL105C, strain PKC1, active compounds read low 0.947 | locus YBR135W, strain CKS1, active compounds read low 0.948 | locus YBR136W, strain MEC1, active compounds read low 0.941 | locus YBR160W, strain CDC28, active compounds read low 0.942 | locus YDL017W, strain CDC7, active compounds read low 0.962 | locus YDL028C, strain MPS1, active compounds read low 0.948 | locus YDL101C, strain DUN1, active compounds read low 0.931 | locus YDL108W, strain KIN28, active compounds read low 0.942 | locus YDL132W, strain cdc53, active compounds read low 0.942 | locus YDL214C, strain PRR2, active compounds read low 0.834 | locus YDR052C, strain DBF4, active compounds read low 0.944 | locus YDR054C, strain cdc34, active compounds read low 0.898 | locus YDR226W, strain ADK1, active compounds read low 0.961 | locus YDR477W, strain SNF1, active compounds read low 0.816 | locus YER123W, strain YCK3, active compounds read low 0.698 | locus YER133W, strain GLC7, active compounds read low 0.791 | locus YFL009W, strain cdc4, active compounds read low 0.913 | locus YFL029C, strain CAK1, active compounds read low 0.935 | locus YFR003C, strain YPI1, active compounds read low 0.948 | locus YFR019W, strain FAB1, active compounds read low 0.895 | locus YFR028C, strain CDC14, active compounds read low 0.936 | locus YGR040W, strain KSS1, active compounds read low 0.823 | locus YGR052W, strain FMP48, active compounds read low 0.96 | locus YGR092W, strain DBF2, active compounds read low 0.545 | locus YHR079C, strain IRE1, active compounds read low 0.663 | locus YHR082C, strain KSP1, active compounds read low 1.19 | locus YHR205W, strain SCH9, active compounds read low 0.978 | locus YIL147C, strain SLN1, active compounds read low 0.937 | locus YJL095W, strain BCK1, active compounds read low 0.993 | locus YJL128C, strain PBS2, active compounds read low 1.02 | locus YJL157C, strain FAR1, active compounds read low 0.802 | locus YJR016C, strain ILV3, active compounds read low 0.935 | locus YJR066W, strain TOR1 (second series), active compounds read low 0.625 | locus YJR066W, strain TOR1, active compounds read low 1.01 | locus YKL048C, strain ELM1, active compounds read low 0.948 | locus YKL067W, strain YNK1, active compounds read low 0.864 | locus YKL101W, strain HSL1, active compounds read low 0.886 | locus YKL193C, strain SDS22, active compounds read low 0.932 | locus YKL203C, strain TOR2, active compounds read low 0.852 | locus YLR113W, strain HOG1, active compounds read low 0.964 | locus YLR133W, strain CKI1, active compounds read low 0.863 | locus YLR403W, strain SFP1, active compounds read low 0.717 | locus YML070W, strain DAK1, active compounds read low 0.884 | locus YMR001C, strain CDC5, active compounds read low 0.935 | locus YMR205C, strain PFK2 (second series), active compounds read low 0.883 | locus YMR277W, strain FCP1, active compounds read low 0.914 | locus YNL006W, strain LST8, active compounds read low 0.949 | locus YNL020C, strain ARK1, active compounds read low 0.846 | locus YNL161W, strain CBK1, active compounds read low 0.925 | locus YNL183C, strain NPR1, active compounds read low 0.883 | locus YNL207W, strain RIO2, active compounds read low 0.931 | locus YNL222W, strain SSU72, active compounds read low 0.925 | locus YNL307C, strain MCK1 (second series), active compounds read low 0.754 | locus YOL078W, strain AVO1, active compounds read low 0.92 | locus YOL136C, strain PFK27, active compounds read low 0.837 | locus YOR061W, strain CKA2, active compounds read low 0.829 | locus YOR119C, strain RIO1, active compounds read low 0.823 | locus YOR231W, strain MKK1, active compounds read low 0.739 | locus YOR329C, strain SCD5, active compounds read low 0.943 | locus YPL031C, strain PHO85, active compounds read low 0.776 | locus YPL153C, strain RAD53, active compounds read low 0.789 | locus YPL204W, strain HRR25, active compounds read low 0.774 | locus YPL209C, strain IPL1, active compounds read low 0.945 | locus YPL256C, strain CLN2, active compounds read low 1.05 | locus YPR025C, strain CCL1, active compounds read low 0.95 | locus YPR106W, strain ISR1, active compounds read low 0.945 | locus YPR111W, strain DBF20, active compounds read low 0.968 | strain NNK1, active compounds read low 0.969 | strain TSCII, active compounds read low 0.914
active: locus YHR030C, strain SLT2, active compounds read low 1.46 [resistant]
